From the supplement of paper PMC10849652
Targets with a hit are over-represented here; the source holds about 7,900 in all. About 0.6% of all pairs of compound and target were hits. Unmarked numbers belong to inactive results.

Columns and labels:
Assay in all cases: log2 fold change, soluble protein after heating vs DMSO (PISA); higher = thermal stabilisation; K562 cells, 10 uM, 30 min; active = over 0.2 and 3.5 SD of the protein, either way, in both replicates (recomputed)
[1] = compound: NC(=O)Nc1cc(-c2cccc(F)c2)sc1C(=O)N[C@H]1CCCNC1
Procedure, shortened: (§1)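 Soluble protein was defined as the supernatant after 21,000xg for 90 min. It came from K562 cells at 2×10^6 cells/mL given 10 μM compound for 30 min, heated in aliquots for 3 min across 48°C-58°C, pooled, and extracted in PBS with 0.5% NP-40 at 4°C, and was quantified by TMTpro 16plex LC-MS/MS with equalised channel sums. Thermal stability against control samples, from duplicates, is reported as log2 fold change.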

[2] = compound: NC(=O)c1cnc(N[C@@H]2CCCC[C@@H]2N)nc1Nc1cccc(-n2nccn2)c1
Procedure, shortened: as §1

[3] = compound: NC1(c2ccc(-c3nc4ccn5c(=O)[nH]nc5c4cc3-c3ccccc3)cc2)CCC1
Procedure, shortened: as §1

[4] = compound: NCC(=O)Nc1ccc(-n2nc(C(F)(F)F)cc2-c2ccc3c(ccc4ccccc43)c2)cc1
Procedure, shortened: as §1

entinostat = compound: Nc1ccccc1NC(=O)c1ccc(CNC(=O)OCc2cccnc2)cc1 [entinostat]
Procedure, shortened: as §1

vorinostat = compound: O=C(CCCCCCC(=O)Nc1ccccc1)NO [vorinostat]
Procedure, shortened: as §1

citarinostat = compound: O=C(CCCCCCNC(=O)c1cnc(N(c2ccccc2)c2ccccc2Cl)nc1)NO [citarinostat]
Procedure, shortened: as §1

silmitasertib = compound: O=C(O)c1ccc2c(c1)nc(Nc1cccc(Cl)c1)c1ccncc12 [silmitasertib]
Procedure, shortened: as §1

[5] = compound: O=C1NC(=O)C(c2cnc3ccccn23)=C1c1cn2c3c(cc(F)cc13)CN(C(=O)N1CCCCC1)CC2
Procedure, shortened: as §1

[6] = compound: c1cc(OCCN2CCCCC2)cc(-c2n[nH]c3ccc(-c4nnc[nH]4)cc23)c1
Procedure, shortened: as §1

Chain of UniProt Q9H1H9 (Q9H1H9 whole entry, looked up): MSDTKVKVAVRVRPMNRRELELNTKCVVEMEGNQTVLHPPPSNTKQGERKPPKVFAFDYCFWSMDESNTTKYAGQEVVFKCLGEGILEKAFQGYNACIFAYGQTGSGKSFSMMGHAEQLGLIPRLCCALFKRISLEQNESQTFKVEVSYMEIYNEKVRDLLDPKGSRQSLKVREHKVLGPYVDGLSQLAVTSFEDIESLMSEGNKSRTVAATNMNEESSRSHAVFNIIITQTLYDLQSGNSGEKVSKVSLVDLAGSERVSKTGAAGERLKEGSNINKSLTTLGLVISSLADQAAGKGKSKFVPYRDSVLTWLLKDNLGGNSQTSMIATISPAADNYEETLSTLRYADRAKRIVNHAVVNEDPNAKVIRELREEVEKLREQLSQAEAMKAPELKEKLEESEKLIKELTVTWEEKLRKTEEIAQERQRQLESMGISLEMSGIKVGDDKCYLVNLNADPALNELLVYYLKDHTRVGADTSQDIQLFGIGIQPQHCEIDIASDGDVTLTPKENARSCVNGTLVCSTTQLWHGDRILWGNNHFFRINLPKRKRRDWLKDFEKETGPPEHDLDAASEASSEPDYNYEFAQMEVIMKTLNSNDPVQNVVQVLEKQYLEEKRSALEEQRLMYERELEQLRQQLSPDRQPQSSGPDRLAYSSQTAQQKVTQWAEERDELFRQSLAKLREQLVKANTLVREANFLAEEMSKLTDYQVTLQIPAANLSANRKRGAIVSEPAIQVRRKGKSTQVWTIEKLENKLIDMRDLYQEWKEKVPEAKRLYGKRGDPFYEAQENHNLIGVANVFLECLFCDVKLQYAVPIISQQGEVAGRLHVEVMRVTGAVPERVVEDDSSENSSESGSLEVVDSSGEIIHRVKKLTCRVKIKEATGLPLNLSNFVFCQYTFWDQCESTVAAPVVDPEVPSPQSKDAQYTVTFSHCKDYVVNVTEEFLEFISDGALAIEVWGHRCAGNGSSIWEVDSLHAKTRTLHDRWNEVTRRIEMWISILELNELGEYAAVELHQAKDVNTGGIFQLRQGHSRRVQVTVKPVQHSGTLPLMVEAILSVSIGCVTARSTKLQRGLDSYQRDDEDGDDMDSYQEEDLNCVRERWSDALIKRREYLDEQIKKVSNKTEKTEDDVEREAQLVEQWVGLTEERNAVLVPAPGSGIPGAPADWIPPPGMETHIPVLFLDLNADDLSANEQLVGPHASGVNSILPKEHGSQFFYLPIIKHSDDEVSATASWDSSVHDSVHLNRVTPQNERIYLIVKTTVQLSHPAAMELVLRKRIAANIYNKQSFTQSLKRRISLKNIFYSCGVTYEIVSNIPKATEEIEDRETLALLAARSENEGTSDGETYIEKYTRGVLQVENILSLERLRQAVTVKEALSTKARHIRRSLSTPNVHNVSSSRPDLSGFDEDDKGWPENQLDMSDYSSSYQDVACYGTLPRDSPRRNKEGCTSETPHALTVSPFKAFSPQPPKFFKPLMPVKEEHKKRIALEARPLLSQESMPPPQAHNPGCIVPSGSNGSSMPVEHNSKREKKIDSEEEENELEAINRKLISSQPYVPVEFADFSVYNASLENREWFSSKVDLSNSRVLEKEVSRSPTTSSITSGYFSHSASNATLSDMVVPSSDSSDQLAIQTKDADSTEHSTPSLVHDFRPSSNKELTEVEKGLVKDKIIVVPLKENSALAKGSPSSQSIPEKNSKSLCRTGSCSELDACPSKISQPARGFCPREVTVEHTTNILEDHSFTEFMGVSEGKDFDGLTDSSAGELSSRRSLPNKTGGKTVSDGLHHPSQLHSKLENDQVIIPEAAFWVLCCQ
Chain of UniProt Q9C0E8 (Q9C0E8 whole entry, looked up): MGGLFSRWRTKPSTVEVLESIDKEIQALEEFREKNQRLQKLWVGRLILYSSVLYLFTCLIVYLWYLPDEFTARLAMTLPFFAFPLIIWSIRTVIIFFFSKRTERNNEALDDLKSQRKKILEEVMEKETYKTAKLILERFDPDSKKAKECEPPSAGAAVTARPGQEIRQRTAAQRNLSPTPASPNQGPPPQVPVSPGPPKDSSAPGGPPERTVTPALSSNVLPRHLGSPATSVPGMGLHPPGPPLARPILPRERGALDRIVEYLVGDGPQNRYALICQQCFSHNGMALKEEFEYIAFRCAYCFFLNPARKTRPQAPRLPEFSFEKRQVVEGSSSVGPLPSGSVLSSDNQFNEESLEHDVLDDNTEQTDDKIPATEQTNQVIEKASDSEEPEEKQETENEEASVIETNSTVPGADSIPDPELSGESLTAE
Chain of UniProt Q16539 (Q16539 whole entry, looked up): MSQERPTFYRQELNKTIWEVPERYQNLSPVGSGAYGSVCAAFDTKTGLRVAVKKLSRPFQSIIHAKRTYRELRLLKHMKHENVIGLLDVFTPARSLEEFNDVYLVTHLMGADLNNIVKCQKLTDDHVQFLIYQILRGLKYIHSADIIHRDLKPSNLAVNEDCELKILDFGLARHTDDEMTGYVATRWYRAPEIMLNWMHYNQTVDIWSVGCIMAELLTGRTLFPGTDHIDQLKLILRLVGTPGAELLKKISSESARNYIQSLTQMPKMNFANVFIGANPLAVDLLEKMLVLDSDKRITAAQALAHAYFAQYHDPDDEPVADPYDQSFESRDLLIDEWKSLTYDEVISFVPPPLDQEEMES
Chain of UniProt Q92551 (Q92551 whole entry, looked up): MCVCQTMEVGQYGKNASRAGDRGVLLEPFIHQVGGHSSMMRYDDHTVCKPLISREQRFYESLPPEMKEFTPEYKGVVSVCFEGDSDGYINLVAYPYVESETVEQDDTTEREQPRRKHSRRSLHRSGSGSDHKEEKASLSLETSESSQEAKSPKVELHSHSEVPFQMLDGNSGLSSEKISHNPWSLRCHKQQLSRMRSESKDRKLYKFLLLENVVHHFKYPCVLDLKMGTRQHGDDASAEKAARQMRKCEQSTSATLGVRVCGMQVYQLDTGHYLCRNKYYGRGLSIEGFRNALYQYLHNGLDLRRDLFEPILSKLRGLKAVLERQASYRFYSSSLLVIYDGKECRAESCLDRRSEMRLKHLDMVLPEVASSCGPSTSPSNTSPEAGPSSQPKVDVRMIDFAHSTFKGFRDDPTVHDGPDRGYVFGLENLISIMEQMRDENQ
Chain of UniProt P55082 (P55082 whole entry, looked up): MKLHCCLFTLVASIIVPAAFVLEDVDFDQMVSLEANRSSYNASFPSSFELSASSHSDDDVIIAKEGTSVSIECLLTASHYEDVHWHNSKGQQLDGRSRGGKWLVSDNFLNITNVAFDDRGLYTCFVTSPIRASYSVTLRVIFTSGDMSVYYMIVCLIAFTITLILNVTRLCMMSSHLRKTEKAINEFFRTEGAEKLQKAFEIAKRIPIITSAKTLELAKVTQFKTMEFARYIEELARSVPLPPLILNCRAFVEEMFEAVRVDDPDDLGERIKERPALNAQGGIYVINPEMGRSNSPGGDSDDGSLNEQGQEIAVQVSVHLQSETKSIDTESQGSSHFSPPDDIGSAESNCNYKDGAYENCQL
Chain of UniProt Q96G25 (Q96G25 whole entry, looked up): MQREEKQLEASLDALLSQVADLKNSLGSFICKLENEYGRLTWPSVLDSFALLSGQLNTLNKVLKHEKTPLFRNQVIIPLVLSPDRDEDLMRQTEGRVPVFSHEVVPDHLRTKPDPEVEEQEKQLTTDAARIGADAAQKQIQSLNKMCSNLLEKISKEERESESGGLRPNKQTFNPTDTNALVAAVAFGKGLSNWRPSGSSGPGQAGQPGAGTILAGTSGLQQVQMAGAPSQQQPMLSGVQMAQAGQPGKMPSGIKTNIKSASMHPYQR
Chain of UniProt P51884 (P51884 whole entry, looked up): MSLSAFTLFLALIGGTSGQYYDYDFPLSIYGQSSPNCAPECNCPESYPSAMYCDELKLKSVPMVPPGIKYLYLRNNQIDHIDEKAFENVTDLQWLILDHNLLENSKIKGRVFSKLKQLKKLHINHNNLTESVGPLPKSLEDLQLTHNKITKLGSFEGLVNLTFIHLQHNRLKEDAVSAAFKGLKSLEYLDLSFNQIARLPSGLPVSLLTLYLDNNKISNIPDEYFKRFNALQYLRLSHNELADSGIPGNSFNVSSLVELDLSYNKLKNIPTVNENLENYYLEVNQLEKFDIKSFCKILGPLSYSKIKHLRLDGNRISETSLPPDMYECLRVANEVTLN
Chain of UniProt Q92604 (Q92604 whole entry, looked up): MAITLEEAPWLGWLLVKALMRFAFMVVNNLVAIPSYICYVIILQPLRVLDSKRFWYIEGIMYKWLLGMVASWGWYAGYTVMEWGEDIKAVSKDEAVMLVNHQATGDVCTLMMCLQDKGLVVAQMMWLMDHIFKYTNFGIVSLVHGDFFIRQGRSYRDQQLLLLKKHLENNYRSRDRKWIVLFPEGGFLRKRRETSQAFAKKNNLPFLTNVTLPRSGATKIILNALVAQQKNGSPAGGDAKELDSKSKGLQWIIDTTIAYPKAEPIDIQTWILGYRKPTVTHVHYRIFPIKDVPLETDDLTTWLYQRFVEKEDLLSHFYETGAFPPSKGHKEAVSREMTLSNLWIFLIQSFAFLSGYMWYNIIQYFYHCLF
Chain of UniProt Q08334 (Q08334 whole entry, looked up): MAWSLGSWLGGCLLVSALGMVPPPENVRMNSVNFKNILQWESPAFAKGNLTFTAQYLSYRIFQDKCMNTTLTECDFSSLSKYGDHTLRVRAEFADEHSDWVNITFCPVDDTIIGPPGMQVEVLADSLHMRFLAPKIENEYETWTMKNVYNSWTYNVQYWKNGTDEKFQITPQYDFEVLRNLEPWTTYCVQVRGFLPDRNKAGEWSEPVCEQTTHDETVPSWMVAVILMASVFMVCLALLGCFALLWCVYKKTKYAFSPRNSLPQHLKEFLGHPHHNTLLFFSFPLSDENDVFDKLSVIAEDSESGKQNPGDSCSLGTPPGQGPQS
Chain of UniProt Q9NQX7 (Q9NQX7 whole entry, looked up): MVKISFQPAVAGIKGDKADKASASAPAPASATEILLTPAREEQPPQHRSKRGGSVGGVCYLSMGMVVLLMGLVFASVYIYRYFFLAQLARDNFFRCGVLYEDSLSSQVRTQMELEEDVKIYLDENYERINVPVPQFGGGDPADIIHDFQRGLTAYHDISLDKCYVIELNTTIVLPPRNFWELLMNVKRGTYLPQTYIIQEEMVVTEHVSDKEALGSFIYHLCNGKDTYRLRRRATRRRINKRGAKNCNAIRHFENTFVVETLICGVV

Target | log2 fold change [1] | log2 fold change [2] | log2 fold change [3] | log2 fold change [4] | log2 fold change (entinostat) | log2 fold change (vorinostat) | log2 fold change (citarinostat) | log2 fold change (silmitasertib) | log2 fold change [5] | log2 fold change [6]
MIEF1 (UniProt L0R8F8) | 0.085 | 0.094 | 0.047 | 0.002 | 0.007 | -0.012 | 0.039 | -0.021 | -0.063 | -0.056
MFSD11 (UniProt O43934) | 0.035 | 0.038 | -0.202 | 0.002 | -0.112 | -0.028 | -0.096 | 0.044 | -0.04 | 0.063
LNPK (UniProt Q9C0E8) | 0.011 | 0.01 | 0.009 | 0.014 | -0.013 | -0.006 | 0.002 | 0.072 | -0.051 | -0.006
LEMD3 (UniProt Q9Y2U8) | -0.206 | -0.029 | -0.142 | -0.116 | -0.017 | 0.035 | 0.053 | -0.068 | -0.077 | 0.057
MAGEA9 (UniProt P43362) | -0.017 | -0.027 | -0.243 | 0.033 | 0 | 0.132 | 0.013 | 0.052 | -0.079 | -0.106
LTV1 (UniProt Q96GA3) | 0.006 | 0.008 | 0.003 | 0.041 | 0.034 | -0.005 | -0.038 | 0.147 | 0.132 | -0.16
LEMD2 (UniProt Q8NC56) | 0.008 | -0.139 | -0.112 | -0.157 | 0.004 | 0.04 | 0.058 | -0.044 | -0.02 | -0.046
MAP4K4 isoform 3 (UniProt O95819) | -0.199 | -0.154 | -0.204 | -0.013 | 0.07 | 0.075 | 0.044 | -0.024 | – | -0.179
IP6K1 (UniProt Q92551) | -0.039 | -0.253 | -0.457 | – | 0.089 | 0.138 | -0.02 | -0.059 | -0.048 | 0.858 (active)
METAP1D (UniProt Q6UB28) | 0.061 | 0.252 | -0.033 | 0.073 | -0.071 | – | 0.098 | 0.064 | -0.099 | -0.04
MAPK14 (UniProt Q16539) | -0.019 | -0.047 | -0.136 | -0.033 | 0.022 | 0.027 | 0.051 | 0.37 | – | 0.058
IWS1 (UniProt Q96ST2) | -0.049 | 0.034 | -0.028 | -0.171 | 0.012 | -0.008 | -0.059 | 0.054 | -0.032 | 0
INTS5 (UniProt Q6P9B9) | 0.015 | -0.116 | -0.079 | -0.175 | 0.014 | – | – | -0.006 | -0.076 | –
MED12 isoform 2 (UniProt Q93074) | 0.022 | -0.455 | -0.191 | – | 0.066 | 0.22 | 0.181 | 0.016 | -0.005 | -0.311
MED8 isoform 2 (UniProt Q96G25) | 0.048 | 0.2 | 0.038 | 0.303 | -0.107 | – | 0.035 | 0.079 | -0.043 | -0.092
LPIN1 isoform 7 (UniProt Q14693) | -0.006 | -0.011 | -0.039 | -0.03 | -0.027 | 0.136 | 0.001 | -0.139 | -0.098 | -0.048
MELK (UniProt Q14680) | -0.384 | -0.128 | – | – | -0.052 | 0.062 | -0.001 | – | -0.016 | -0.366

Target | log2 fold change [1] | log2 fold change [2] | log2 fold change [3] | log2 fold change [4] | log2 fold change (entinostat) | log2 fold change (vorinostat) | log2 fold change (citarinostat) | log2 fold change (silmitasertib) | log2 fold change [5] | log2 fold change [6]
LRBA, A0A494BZW2 | 0.036 | -0.031 | -0.114 | – | 0.232 | -0.032 | 0.03 | 0.011 | 0.063 | 0.028
MAP4 isoform 5 (UniProt P27816) | 0.135 | 0.087 | 0.109 | – | 0.075 | – | -0.121 | 0.012 | 0.423 (active) | 0.074
IL10RB (UniProt Q08334) | -0.113 | -0.121 | – | -0.031 | -0.431 (active) | 0.109 | 0.055 | – | 0.062 | -0.026
MFN2 (UniProt O95140) | -0.081 | -0.088 | -0.104 | -0.168 | 0.014 | -0.019 | -0.021 | -0.024 | -0.019 | -0.008
ILRUN (UniProt Q9H6K1) | -0.213 | -0.09 | -0.128 | -0.025 | 0.024 | – | 0.027 | 0.014 | -0.059 | -0.01
IMMP1L (UniProt Q96LU5) | -0.062 | -0.055 | -0.103 | -0.037 | 0.005 | – | 0.044 | -0.132 | -0.088 | 0.017
ITM2C (UniProt Q9NQX7) | -0.309 | -0.009 | – | -0.133 | 0.164 | -0.032 | – | – | 0.029 | –
LYN isoform 2 (UniProt P07948) | 0.162 | 0.014 | – | -0.073 | -0.155 | – | – | – | 0.082 | –
MAGED1 isoform 2 (UniProt Q9Y5V3) | 0.098 | -0.029 | – | -0.258 | 0 | – | – | – | 0.262 | –
LPGAT1 (UniProt Q92604) | 0.038 | 0.048 | -0.102 | 0.063 | -0.047 | – | 0.157 | -0.015 | -0.015 | -0.108
ITM2B (UniProt Q9Y287) | -0.036 | 0.091 | -0.144 | 0.021 | -0.083 | – | -0.006 | 0.38 (active) | 0.109 | -0.178
LIMD1 (UniProt Q9UGP4) | 0.009 | 0.005 | 0.004 | -0.029 | -0.038 | 0.025 | 0.052 | 0.03 | -0.06 | 0.01
MAP3K20 isoform 2 (UniProt Q9NYL2) | 0.09 | -0.041 | 0.099 | – | 0.056 | – | – | 0.009 | -0.008 | –
LUM (UniProt P51884) | -0.067 | -0.108 | – | -0.002 | -0.033 | – | -0.042 | – | 0.185 | 0.47
MFAP3 (UniProt P55082) | 0.043 | -0.04 | – | -0.09 | -0.052 | – | – | – | -0.243 | –
KIF13A isoform 4 (UniProt Q9H1H9) | -0.034 | -0.165 | – | – | 0.303 | – | – | – | – | –
